Results with a measured potency or affinity are listed apart. Activity calls are given as the source filed them.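 The calls were made as follows: active = viability signal falls with a fitted half-maximal concentration at or below a set limit at all three treatment times; inconclusive = treatment times disagree, or a flat partial drop, or poor fit; inactive = inactive at every treatment time.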
Experiment: cytotoxicity in HeLa cervical cancer cells – cell-based, CellTiter-Glo ATP luminescence, 8-48 h, dry powder, mechanism study for HRAS target identification, late-stage follow-up (AID 720609)

| SMILES | outcome |
| --- | --- |
| CCC(=O)N(c1ccc(OC)c(Cl)c1)C(C(=O)NCCc1ccccc1)c1cccs1 (configuration not stated) | inactive |
| Cc1onc(C(=O)N2CCN(C(c3ccncc3)c3ccncc3)CC2)c1[N+](=O)[O-] | inactive |

— PubChem BioAssay AID720609 (Broad Institute, 2013)
